Sampled rows, rich in hits. Any-hit rate of the full collection: about 19%.
DT40 TDP1 no CPT: qHTS for Inhibitors of human tyrosyl-DNA phosphodiesterase 1 (TDP1): qHTS in cells in absence of CPT. DT40 Tdp1-/- hTDP1 cells, no CPT, ATP luminescence, 48 h. Potency, µM (titrated, usually from 46.2 µM), inactives show at the top dose activity change, negative = growth inhibition, hits mostly inhibitors. 420,000 tested, 15% active. AID 686978, 2013; note: potency is the fitted concentration of half-maximal effect; nearly all actives have a fitted effect of over 55% in size
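Readout: luminescence from CellTiter-Glo after 30 min in the dark at RT. Cells: DT40 Tdp1-/- with stable hTDP1, 400/well. Exposure: compounds alone, ≥48 hr, 37 °C.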
IL-1B inflam inh: inflammasome signaling inhibition, IL-1 beta readout; THP-1 LPS/ATP IL-1B secretion, AlphaLISA, 16 h; hits give low values; activity change, % at 57.5 µM; 360,000 tested, 4.7% active; AID 743279; in the data active = activity change below about -50%; inconclusive = mostly about -30% to -49%
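Secreted IL-1B measured by AlphaLISA bead assay after 16 h compound exposure of THP-1 cells; compounds (final up to 57.5 uM) added 1 h before LPS (250 ng/mL) and ATP (1.25 mM) stimulation; lower signal means less secretion.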
HT1080-NT tox: kills 2HG-producing HT-1080-NT fibrosarcoma cells | HT-1080-NT fibrosarcoma viability, CellTiter-Glo ATP luminescence, 48 h | Potency, µM (titrated, usually from 46.1 µM), for inactives: top-dose activity, negative = less viability, most hits filed as cytotoxic | 360,000 tested, 1.6% active | AID 686970;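 note: NT is the 2HG producing partner of a matched IDH1 knockdown line; potency is the fitted concentration of half-maximal effect; 0% = DMSO-treated cells and -100% = media-only wells without cells; nearly all actives have a fitted effect of over 55% in size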
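Viability by CellTiter-Glo luminescence after 48 h compound exposure at 37C of HT-1080-NT cells (750/well, RPMI, 5% FBS). % activity scaled between DMSO wells and medium-only wells, then curve-fitted and categorized by curve class.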
DT40 TDP1 CPT: DT40-hTDP1 cell growth loss with CPT. Potency, µM (titrated, usually from 46.2 µM), for inactives: at the highest dose activity change, negative = growth inhibition, usual class: inhibitors. chicken DT40 Tdp1-/-;hTDP1 cells + 20 nM CPT, ATP luminescence, 48 h. 420,000 tested, 12% active; note: potency is the fitted concentration of half-maximal effect; nearly all actives have a fitted effect of over 55% in size
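Chicken DT40 Tdp1-/- cells complemented with human TDP1, 400 cells/well, exposed to compounds plus 20 nM camptothecin for at least 48 h at 37 C; viability read as ATP content by CellTiter-Glo luminescence.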
HT1080 IDH1KD tx: kills HT-1080 cells with IDH1 knockdown. AID 686971. 360,000 tested, 2% active. HT-1080 IDH1 knockdown viability, ATP luminescence, 48 h. Potency, µM (titrated, usually from 46.1 µM), for the others: top-dose activity, negative = toxicity, hits mostly cytotoxic;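 note: potency is the fitted concentration of half-maximal effect; 0% = DMSO wells and -100% = cell-free medium wells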
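Knockdown cells (IDH1KD HT-1080) received compounds 2 h after plating at 750 cells/well and were kept 48 h at 37 °C in 5% FBS RPMI. A CellTiter-Glo luminescence read gave % activity for curve fitting.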
* marks the source's active call; other numbers are inactive results; ? = inconclusive; nt = no result shown; [ ] = remark or other dose. Unless noted, calls come from the whole dose curve; as a rule, active = well fitted curve in the direction sought with a large enough effect; inconclusive = small, poorly fitted or top-dose-only effect, or another doubt; inactive = no such curve, though single readings can be large; an effect the other way counts as inactive or inconclusive. Unless noted, % is set by controls: 0 for no effect and ±100 for the full control effect.

SMILES	DT40 TDP1 no CPT	IL-1B inflam inh	HT1080-NT tox	DT40 TDP1 CPT	HT1080 IDH1KD tx
CCc1ccccc1Nc1nn2c(=O)c3ccc(C(=O)Nc4ccc(OC)cc4)cc3nc2s1	13µM*	nt	nt	20.6µM*	nt
CCN(CC)S(=O)(=O)c1ccc(N2CCCCC2)c(NC(=O)/C(C#N)=C/c2ccc(OC)cc2)c1	16.4µM*	-8.8	-5.4%	?	5.9%
Cc1cccc(C)c1NC(=O)C/C(N)=N/O	13.0%	-12.0	1.3%	-0.8%	6.2%
CC(C)Cc1ccc(C(C)C(=O)OCC(=O)c2c[nH]c3ccccc23)cc1 (stereo unspecified)	13µM*	-24.3	?	10.3µM*	?
CCCCC1OC23CCCCC2C(C#N)(C(=N)O3)C1(C#N)C#N (stereo unspecified)	7.31µM*	-10.2	1.5%	7.31µM*	2.5%
Cc1ccc(S(=O)(=O)Cn2nnnc2C(C(C)C)N2CCC(O)CC2)cc1 (stereo unspecified)	-14.1%	14.8	-0.2%	-4.9%	-5.5%
O=C(CCNS(=O)(=O)c1ccccc1)OCC(=O)c1ccc(Cl)cc1	3.3%	-0.1	0.2%	2.2%	-2.4%
CCN(CC)S(=O)(=O)c1nnc(NC(=O)COc2ccc(C)cc2)s1	?	nt	nt	-21.5%	nt
CS(=O)(=O)Nc1ccc(C2=NN(C(=O)CCCC(=O)O)C(c3cccs3)C2)cc1 (stereo unspecified)	13.4%	21.3	18.9%	-7.5%	10.4%
O=C1CN(C(=O)c2ccc(F)cc2)c2ccccc2N1	-17.7%	6.0	11.8%	20.3%	0.0%
Cc1ccc2nc(-c3ccc(C)o3)c(Nc3ccccc3)n2c1	4.47µM*	nt	-5.9%	3.55µM*	15.3%
CCOc1ccc(OCC)c(NC(=O)C2CCCN(C(=O)c3ccc(Cl)cc3)C2)c1 (stereo unspecified)	?	0.0	11.2%	?	12.7%
C=CC[C@H](CC(=O)N(CCO)Cc1ccccc1)C(=O)N[C@H](COC(=O)[C@@H](CC=C)Cc1ccc(F)cc1)Cc1c[nH]c2ccccc12	?	-55.8*	?	?	20.6µM*
Cc1cccc(C(=O)N2CCC(=O)N(C(COCc3ccccc3)Cc3ccccc3)CC2)c1 (stereo unspecified)	25.9µM*	-24.1	-12.6%	?	-8.6%
CNC1=C([N+](=O)[O-])CC([N+](=O)[O-])=C(N2CCNCC2)N1C	14.5%	-3.1	-4.1%	0.9%	4.0%
Cc1ccccc1-c1nc(CS(=O)(=O)CC(=O)NCCCN2CCN(C)CC2)c(C)o1	14.3%	?	-19.1%	-8.4%	-2.1%
CC(C)(C)c1csc(NC(=O)CSc2nc3ccccc3c(=O)[nH]2)n1	23.1µM*	17.0	-14.6%	18.4µM*	-26.0%
COc1ccc(NC(=O)c2cc3ccccc3o2)cc1	-26.2%	-2.4	-12.7%	-18.3%	-4.2%
Cc1ccccc1NC(=S)NCCSc1ccc(Cl)cc1	18.4µM*	-81.5*	-0.5%	?	-0.9%
CCN1C(=O)/C(=C2\SC(=S)N(NC(=O)c3cccnc3)C2=O)c2ccccc21	16.0%	10.1	1.7%	-1.2%	4.5%
Cc1ccc2nc(-c3ccc(C)o3)c(Nc3ccc(F)cc3)n2c1	?	nt	18.6%	2.0%	19.4%
COc1ccc(CCNc2oc(-c3cccc4ccccc34)nc2P(=O)(OC)OC)cc1OC	14.6µM*	-15.4	-1.1%	?	0.1%
COc1ccc2sc(-c3ccc(N(C)C)cc3)c(C#Cc3cncn3C)c2c1	5.8µM*	-5.6	25.9µM*	5.8µM*	25.9µM*
CSc1cccc(NS(=O)(=O)c2ccc(C(C)=O)cc2)c1	?	22.2	?	?	0.6%
S=C1SCN(Cc2cccs2)CN1Cc1cccs1	23.1µM*	0.0	-6.1%	?	-8.6%
SMILES	DT40 TDP1 no CPT	IL-1B inflam inh	HT1080-NT tox	DT40 TDP1 CPT	HT1080 IDH1KD tx
O=C(CCC(=O)N1CCCC1)N1CCCC1	10.8%	15.1	13.1%	2.8%	17.4%
COc1ccccc1CNc1cc(-c2ccccc2OC)ncn1	2.91µM*	nt	nt	4.61µM*	nt
Cc1nc(-c2ccc(NC(=O)c3ccccc3)cc2)cs1	?	0.0	?	18.4µM*	?
CCOc1ccc(OCCC(=O)OCC(=O)Nc2cc(S(=O)(=O)N3CCOCC3)ccc2C)cc1	?	-8.6	-8.7%	?	0.0%
Clc1ccc(C(c2nnnn2C2CCCC2)N2CCN(c3nc4ccccc4s3)CC2)cc1 (stereo unspecified)	-21.1%	-5.4	10.8%	-6.5%	3.4%
Cc1ccccc1C(=O)NCC(=O)Nc1ccc(C)c(S(=O)(=O)N2CCCCCC2)c1	?	-4.1	-1.9%	?	2.4%
Cc1ccc2c(c1)C(C)(c1ccccc1)CC(C)(C)N2C(=O)c1ccc(F)cc1 (stereo unspecified)	13µM*	nt	nt	?	nt
CCOc1ccc(NC(=O)C2CCN(c3nnc(-n4c(C)ccc4C)s3)CC2)cc1	13µM*	nt	nt	23.1µM*	nt
C/C(=N/NC(=O)CNC(=O)c1cccs1)c1ccco1	-1.5%	3.7	19.3%	13.2%	13.5%
CCN(c1ccccc1)S(=O)(=O)c1ccc(Cl)c(C(=O)NCCc2ccc(OC)cc2)c1	?	4.8	-0.9%	18.4µM*	-0.8%
COc1cccc(CNC(=O)C2CCN(c3nnc(-n4c(C)ccc4C)s3)CC2)c1	14.6µM*	nt	nt	?	nt
CCc1ccc(-c2cc(C(F)(F)F)n3nc(C(=O)Nc4cnn(Cc5ccc(C)cc5)c4)cc3n2)s1	5.01µM*	-27.3	?	5.01µM*	3.16µM*

Screens deposited in PubChem BioAssay by National Center for Advancing Translational Sciences (NCATS).
